Only some compounds are listed: those with a hit (about 7.5% of all), similar ones and a draw of the others.
FMDV inh = blocks foot and mouth disease virus; FMDV antiviral cell-based qHTS; Potency, µM (series often up to 57.9 µM), for the others: at the highest dose activity change, negative = inhibition, most hits filed as inhibitors; 410,000 tested, 1.2% active; calls by dose curve; tested in HEK293T cells; note: read-out not given here; potency is the fitted concentration of half-maximal effect; nearly all actives have a fitted effect of over 45% in size
Vaccinia Venus = vaccinia inhibition (Venus reporter). AID 720580. Potency, µM (highest dose often 36.5 µM), for inactives: top-dose activity change, negative = inhibition, hits mostly inhibitors. 330,000 tested, 0.46% active. Vaccinia virus Venus reporter expression, fluorescence; calls by dose curve; tested in A549 cells; note: potency is the fitted concentration of half-maximal effect; nearly all actives have a fitted effect of over 30% in size
VACV mCherry inh = inhibitors of vaccinia virus infection (mCherry reporter signal); Vaccinia virus mCherry reporter infection, fluorescence; Potency, µM (series often up to 36.5 µM), for the others: at the highest dose activity change, negative = inhibition, actives largely listed as inhibitors; 310,000 tested, 0.63% active; AID 720579; calls by dose curve; tested in A549 cells; note: potency is the fitted concentration of half-maximal effect; nearly all actives have a fitted effect of over 35% in size
HCMV inh = human cytomegalovirus inhibition; HFF cells, HCMV-luciferase reporter, 72 h; hits give low values; 410,000 tested, 4.5% active; activity change, negative = inhibition, % at 57.5 µM; in the data active = activity change below about -60%; inconclusive = no clear call, values can overlap the other calls; inactive = above about -39%
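Compounds were evaluated in HFFs infected with an HCMV luciferase reporter virus (MOI 1 PFU/cell). Luciferase in lysates collected 72 h post infection served as the replication measure.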
Giardia FBPA inh = blocks Giardia fructose-bisphosphate aldolase activity; AID 2451; 290,000 tested, 0.71% active; Potency, µM (highest dose often 59.6 µM), for inactives: top-dose activity, negative = inhibition, hits mostly inhibitors; purified Giardia FBPA; A8B2U2; note: potency is the fitted concentration of half-maximal effect; nearly all actives have a fitted effect of over 55% in size
Target sequence (A8B2U2 whole entry, looked up): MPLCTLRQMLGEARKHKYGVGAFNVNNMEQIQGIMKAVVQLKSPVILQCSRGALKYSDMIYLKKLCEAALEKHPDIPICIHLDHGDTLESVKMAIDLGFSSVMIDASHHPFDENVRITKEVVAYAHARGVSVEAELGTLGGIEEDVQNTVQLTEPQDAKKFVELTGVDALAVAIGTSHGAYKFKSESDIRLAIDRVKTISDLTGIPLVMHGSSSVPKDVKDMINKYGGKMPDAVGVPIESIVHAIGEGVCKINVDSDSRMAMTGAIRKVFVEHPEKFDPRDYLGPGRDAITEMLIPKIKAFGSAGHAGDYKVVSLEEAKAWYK
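Giardia FBPA (40 nM reagent) was preincubated 10 min at RT with compound (up to 57.5 uM final), then substrate plus GAPDH/TPI/NAD/arsenate coupling system with diaphorase/resazurin was added; resorufin fluorescence (525/598 nm) was read after 20 min.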
HCV inh = inhibitors of hepatitis C virus infection. 340,000 tested, 3.4% active. Potency, µM (doses to about 41.8 µM), without a hit: top-dose activity change, negative = inhibition, actives largely listed as inhibitors. Huh7.5.1 HCVcc-Cre infection, luciferase reporter, 44 h; note: potency is the fitted concentration of half-maximal effect
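Whole-lifecycle infectious HCVcc-Cre system; cells 1,000/well, compound then virus (~0.5 moi) added 4 h after plating, 44 h culture. Luciferase read 15 sec following 15 min substrate incubation, room temp.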
An asterisk follows results filed as active; i = inactive; u = inconclusive; x = not tested or not shown; ! = not confirmed by another sample; [ ] = another dose, or the depositor's remark. Unless noted, calls come from the whole dose curve; as a rule, active = well fitted curve in the direction sought with a large enough effect; inconclusive = small, poorly fitted or top-dose-only effect, or another doubt; inactive = no such curve, though single readings can be large; an effect the other way counts as inactive or inconclusive. % is set by controls: 0 for no effect and ±100 for the full control effect.

SMILES	FMDV inh	Vaccinia Venus	VACV mCherry inh	HCMV inh	Giardia FBPA inh	HCV inh
COc1cc(C(=O)N/N=C(\c2ccccc2)c2ccccn2)cc(OC)c1OC	40µM*	x	x	-102*	-13%	u
Nc1ccc(N2CCN(c3ccc(F)cc3)CC2)cc1	-4%	-2%	u	-60*	2%	1%
O=C1OC(CO)C(O)C(O)C1O (stereo not given)	x	x	x	x	6%	x
CC(NC(=O)C1CCN(C(=O)[C@@H]2Cc3ccccc3CN2)CC1)c1ccccc1 (stereo not given in full)	46%	x	x	-31	u	6%
O=C(/C=C/Nc1ccccc1)C(F)(F)F	-15%	-15%	-16%	-80*	2%	7%
CCC(=O)Nc1nnc(S(=O)(=O)N(CC)c2ccc(OC)cc2)s1	33%	x	x	-33	3%	5%
O=C(C[n+]1ccccc1)N1c2ccccc2Sc2ccccc21	7%	8%	4%	-75*	-1%	u
O=C(c1ccco1)N1CCC2(CCCN(c3cccc(-c4ccccc4)c3)C2)CC1	-9%	x	x	x	-11%	x
O=C(CSc1ncc(-c2ccccc2)[nH]1)Nc1cccc(C(F)(F)F)c1	19%	-13%	-19%	-34	x	x
O=C(NCc1ccccc1CN1CCCC1)C1CCN(S(=O)(=O)c2ccc(F)c(F)c2)CC1	-21%	-23%	-4%	-101*	x	-10%
O=[N+]([O-])c1ccccc1/C=N/NC1=NCCN1	-2%	-7%	-7%	14	x	8%
CC(C)OCCCNC(=S)Nc1ccc(S(N)(=O)=O)cc1	6%	1%	-13%	15	14µM*	-5%
COc1ccc2[nH]cc(C(=O)CCl)c2c1	28µM*	-4%[7.34 µM]	-15%[7.34 µM]	-100*	-3%	u
CN1c2ccccc2C2(C)CCCC3=Cc4cc([N+](=O)[O-])cc([N+](=O)[O-])c4OC312 (stereo not given)	u	-19%	-3%	-60*	3%	2%
COC(=O)c1cc(CNC(=O)c2ccc(N(C)C)cc2)cc(NC(=O)c2ccccc2Cl)c1	3%	0%	-3%	x	x	x
O=C(Nc1cc(S(=O)(=O)Nc2ccc(Cl)cc2)ccc1N1CCCCC1)c1ccc(F)cc1	26%	u	-10%	-64*	-7%	7.1µM*
O=C(CCCN1C(=O)/C(=C/c2ccc(F)cc2)SC1=S)NC1CCS(=O)(=O)C1 (stereo not given)	2%	x	x	-72*	10%	-7%
C=CCn1cccc(C(=O)Nc2ccc(Cl)cc2)c1=O	10%	x	x	13	1%	11µM*
CC1(C(=O)NS(=O)(=O)c2ccc(Br)cc2)CCN1C(=O)CCc1cccs1 (stereo not given)	2%	-8%	20%	2	x	x
CC(C)c1ccc(N2C(=O)NC(=O)/C(=C\c3cnc(-c4ccccc4)nc3)C2=O)cc1	-11%	-11%	-19%	-88*	0%	10%
COc1cccc(C2(CC(=O)N3CCN(c4ccccn4)CC3)CC(=O)N(C3CCCC3)C2=O)c1 (stereo not given)	-1%	-17%	-1%	x	x	x
CCn1c(=O)c2sccc2n2c(CCC(=O)Nc3ccc(C(C)C)cc3)nnc12	-23%	2%	6%	-8	x	x
COc1ccc(OC)c(CNC(=O)CSc2c3c(nc4cc(Cl)ccc24)CCCC3)c1	u	-10%	-5%	-60*	x	x
COc1ccc(OC)c(NC(=O)CN(c2ccccc2OC)S(=O)(=O)c2ccc(C)cc2)c1	-23%	-12%	-14%	-100*	x	x
Nc1ccccc1S(=O)(=O)NCCCCc1ccccc1	25%	x	x	-100*	4%	-5%
SMILES	FMDV inh	Vaccinia Venus	VACV mCherry inh	HCMV inh	Giardia FBPA inh	HCV inh
O=C(Nc1nc(-c2ccccn2)cs1)Nc1ccc(F)cc1F	-7%	u	4µM*	u	u	u
COc1ccc(C(CCN(Cc2ccc(OC)c(OC)c2)C(C)=O)c2ccccc2)cc1 (stereo not given)	u	x	x	-29	4%	0%
CCN1CCN(c2cc(C(C)C)nc3c(-c4ccccc4)c(C)nn23)CC1	-20%	-27%	u	-93*	-4%	-89%
Cc1nc(N2CCCC2)c2ccsc2n1	-18%	u	i	-28	2%	14µM*
Cc1cc(C)cc(OCC(=O)NC(Cc2c[nH]c3ccccc23)C(=O)O)c1 (stereo not given)	4%	-21%	-24%	5	x	x
COc1ccccc1-n1c2nc3ccccc3nc2c2c(=O)n(-c3cc(C)cc(C)c3)cnc21	u	-22%	-26%	-69*	-16%	u
CCn1ncc(C2=NOC(C(=O)NCC(C)C)C2)c1C (stereo not given)	23%	-20%	i	18	4%	10%
CCc1ccc2nc(N3CCC(C(=O)N4CCC5(CC4)OCCO5)CC3)sc2c1	-11%	-22%	i	u	7%	11µM*
Cc1n[nH]c(C)c1CCc1nc2c3ccccc3nc(SCC(=O)Nc3ccc(F)cc3)n2n1	u	-17%	-23%	-68*	x	x
Cc1ccc(C)c(CN2C(=O)c3ccccc3S(=O)c3ccc(C(=O)NCCCN4CCCC4)cc32)c1 (stereo not given)	-5%	x	x	u	-13%	7.1µM*
COc1ccc(/C=C/C(=O)OCC(=O)N2CC(=O)Nc3ccccc32)cc1	0%	-16%	-15%	-34	1%	-4%
Cc1[nH]ccc2cc3nc4ccccc4c3cc12	-20%	u	u	-72*	x	x
COc1cc(OC)c2cc(C(=O)N[C@H](C(=O)N3CCC[C@H]3C(=O)O)C(C)C)n(C)c2c1	-11%	-1%	-5%	0	-14%	11%
COC(=O)c1ccccc1NC(=O)c1nc(S(=O)(=O)Cc2cccc(C)c2)ncc1Cl	u	u	-25%	-60*	x	x
Cc1ccc(S(=O)(=O)/N=C(\N)Nc2nc(C)c3ccccc3n2)cc1	49%	-28%	-15%	-9	-1%	4%
COc1ccc(S(=O)(=O)N2c3ccc(F)cc3CCC2C)cc1 (stereo not given)	-26%	x	x	-78*	x	3%
COc1ccc(NS(=O)(=O)c2cc(NC(=O)c3ccc(=O)[nH]c3)ccc2N2CCCC2)cc1	67%	x	x	-74*	x	u
CC(C)C(=O)N1c2nc(-c3ccco3)nn2C2(CCCCC2)[C@@H]2CCCC[C@@H]21	-8%	1%	8%	7	x	x
CCCN1CCCC(c2cccc(O)c2)C1 (stereo not given)	x	x	x	x	1%	x
COc1cc(C(=O)Oc2ccccc2/C=N/NC(=O)c2ccc(C)cc2)cc(OC)c1OC	21%	u	x	-99*	17%	7.9µM*
